# From PubChem BioAssay
# GPR151 ag: activators of human GPR151 | activation, % at 11.2 µM | AID 1508602 | PathHunter beta-arrestin GPR151 cells, luminescence | 650,000 compounds, 1% hits; in the data active = activation above about 4.9%
# Target sequence (Q8TDV0 whole entry, looked up): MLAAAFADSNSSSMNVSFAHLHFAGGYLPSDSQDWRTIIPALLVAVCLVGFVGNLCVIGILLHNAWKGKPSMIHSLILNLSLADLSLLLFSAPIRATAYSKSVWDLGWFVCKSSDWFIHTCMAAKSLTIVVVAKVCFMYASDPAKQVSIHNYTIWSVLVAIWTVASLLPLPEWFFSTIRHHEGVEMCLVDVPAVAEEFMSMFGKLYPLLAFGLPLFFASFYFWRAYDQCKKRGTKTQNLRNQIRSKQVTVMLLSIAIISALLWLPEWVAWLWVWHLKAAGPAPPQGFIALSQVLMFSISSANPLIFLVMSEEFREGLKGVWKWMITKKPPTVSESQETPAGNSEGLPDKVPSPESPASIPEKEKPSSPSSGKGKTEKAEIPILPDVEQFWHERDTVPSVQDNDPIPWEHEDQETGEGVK
# TEAD-YAP block: TEAD-YAP interaction inhibition | AID 1259422 | 640,000 compounds, 1.4% hits | inhibition, % at 9.12 µM | HEK-TIYL cells, TEAD-Gal4/YAP UAS-luciferase luminescence; in the data active = inhibition above about 32%
# MITF primary: inhibitors of human MITF; AlphaScreen MITF homodimerization, bead proximity signal; inhibition, % at 2.6 µM; 650,000 compounds, 0.91% hits; AID 1259374; in the data active = inhibition above about 50%
# FBW7 act: human FBW7 E3 ligase activation, primary screen. Q969H0. AID 1259310. AlphaScreen FBW7–phospho-cyclin E peptide binding, activator screen. 650,000 compounds, 0.13% hits. normalized activity (activation), % at 26.1 µM; in the data active = normalized activity above about 1.9%;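 also: purified mutant Fbw7 with reduced substrate affinity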
# MITF confirm: confirmation of human MITF inhibitors. shares compounds with MITF primary. AID 1259372. inhibition, % at 2.6 µM. 4,700 compounds, 16% hits. AlphaScreen MITF homodimerization, biotin/His-MITF beads;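 active = inhibition above a cutoff derived from the DMSO control wells, cut at about 28% in these data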;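 also: inhibitors lower the bead chemiluminescence by keeping MITF from dimerizing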
# AS interf DR: optically interferes with AlphaScreen signal in dose response; AlphaScreen optical interference counterscreen, cell-free; shares compounds with MITF primary; 480 compounds, 6% hits; IC50, µM; call rule not given here
# AlphaScreen intf2: AlphaScreen optical interference, counter-screen; 4,700 compounds, 7.6% hits; inhibition, % at 2.6 µM; LysRS AlphaScreen counterscreen, signal interference, triplicate; shares compounds with MITF primary;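 active = inhibition above a cutoff derived from the DMSO control wells, cut at about 30% in these data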
# GPR151 confirm: confirmation of human GPR151 activators; shares compounds with GPR151 ag; GPR151 PathHunter beta-arrestin cells, luminescence, 90 min; % of EA-reagent control over plate median; activation, % at 11.2 µM; 6,700 tested, under 10 active;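 active = mean percent activation across replicates above the confirmation screen cutoff of 4.91%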
# GPR119 counter: counter-screen for GPR151 activators: effect on human GPR119; shares compounds with GPR151 ag; GPR119 PathHunter beta-arrestin cells, luminescence, 90 min; 0 = compound-well median, 100 = enzyme-acceptor control; activation, % at 11.2 µM; 6,700 compounds, 0.3% hits;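 active = mean percent activation in the counterscreen above 29.09%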;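 also: counterscreen on off-target GPR119 to flag nonselective hits from the GPR151 activator screen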
# A number is an active result; 0 = inactive; - = no result shown. An excerpt weighted towards active compounds, which were near 3.4% of everything screened.
SMILES,GPR151 ag,TEAD-YAP block,MITF primary,FBW7 act,MITF confirm,AlphaScreen intf2,GPR151 confirm,GPR119 counter,others
CC(=O)c1cccc(OCCCCN2CCN(C)CC2)c1,5.1,0,55,0,0,0,0,0,
CCOC(=O)c1c(N)sc(C(=O)Nc2ccc(OC)cc2OC)c1C,0,0,0,0,-,-,-,-,
COc1ccc(OC)c(CN2CCN(Cc3ccc(C)cc3)CC2)c1,5.5,0,83,0,0,0,0,0,
CCOC(=O)N1CC(=O)Nc2ccccc2S1(=O)=O,11,0,66,0,0,0,0,0,
O=C(O)c1cc(N=Cc2ccco2)ccc1O,5.0,0,51,0,81,0,0,0,AS interf DR=0
N#Cc1c(NC(=O)c2cc(-c3cccs3)on2)sc2c1CCC2,0,0,0,0,-,-,-,-,
COc1cc(CN2CCC(Cn3c(C)nc4ccccc43)CC2)cc(OC)c1,0,0,59,0,0,0,-,-,
O=C(c1ccco1)N1CCN(Cc2ccccc2[N+](=O)[O-])CC1,0,0,76,0,0,0,-,-,
CCOc1ccccc1CN1CCC(N2CCCC2)CC1,9.2,0,56,0,0,0,0,0,
COc1cc(N2CCN(C(=O)c3ccc4ccccc4c3)CC2)nc(C)n1,0,0,0,0,-,-,-,-,
COc1ccccc1CC(=O)N1CC[C@@H]2[C@H](CCCN2C(=O)c2occc2C)C1,7.3,0,52,0,0,0,0,0,
COc1ccccc1C1C(C#N)=C(N)OC2=C1C(=O)CCC2 (centres undefined),0,0,0,0,-,-,-,-,
COc1ccc(C2CC(=O)c3c(ccc4ccccc34)N2)cc1 (centres undefined),0,0,0,0,-,-,-,-,
CCOC(=O)C1=C(C)N=c2s/c(=C/c3ccc(Cl)cc3Cl)c(=O)n2C1c1ccc(C)cc1 (centres undefined),0,0,63,0,0,0,-,-,
CCOc1ccccc1-c1noc(CCCC(=O)Nc2cccc(C)c2)n1,0,0,0,0,-,-,-,-,
Cc1ccc(C)c(CN2CCN3C(=O)[C@H]([C@@H](C)O)NC(=O)[C@H]3C2)c1,0,0,0,0,-,-,-,-,
Clc1cc2c(c3ncccc13)OCN(CCCN1CCOCC1)C2,5.2,0,92,0,102,100,0,0,
CCN(CC)CC(=O)Nc1ccc2c(c1)OCO2,0,0,0,0,-,-,-,-,
COc1ccccc1N(CC(=O)Nc1cccc2ccccc12)S(=O)(=O)c1ccc(C)cc1,0,0,0,0,-,-,-,-,
Cc1ccccc1OCCOCCn1cnc2ccccc21,4.9,0,72,0,0,0,0,0,
COc1ccccc1/C=C/CN1CCN(Cc2ccc3c(c2)OCO3)CC1,6.1,0,69,0,0,0,0,0,
CCC(=O)Nc1c(-c2cccc(OC)c2)c(=O)c2ccccc2n1C,0,0,0,0,-,-,-,-,
CN(C)CCOc1cc(-c2cn[nH]c2)cc2sc(C3COc4ccccc4C3)nc12 (centres undefined),0,0,0,0,-,-,-,-,
N#CC1=C(N)Oc2cc(N)ccc2C1c1ccc(Br)cc1 (centres undefined),0,0,0,0,-,-,-,-,
O=C(Nc1nccc(-c2cccc(Nc3ccccc3)c2)n1)C1CCOC1 (centres undefined),0,0,0,0,-,-,-,-,
SMILES,GPR151 ag,TEAD-YAP block,MITF primary,FBW7 act,MITF confirm,AlphaScreen intf2,GPR151 confirm,GPR119 counter,others
CCN1CCN(CCOc2cc(C)ccc2C)CC1,17,0,65,0,0,0,0,0,
Cc1ccc(N2C(=O)c3ccccc3NC2c2cccc([N+](=O)[O-])c2)cc1 (centres undefined),8.6,0,63,0,77,0,0,0,AS interf DR=0
Cc1cncc2c(S(=O)(=O)N3CC[C@@H](NC(=O)C(O)c4ccc(F)cc4F)C3)cccc12 (some centres undefined),0,0,59.2,0,58.2,0,-,-,AS interf DR=0
OC(CNCCCn1ccnc1)COc1cccc2ccccc12 (centres undefined),0,0,84,0,0,0,-,-,
COc1ccc(-c2cc3nc(C)c(C)c(Cl)n3n2)cc1,0,0,0,0,-,-,-,-,
CCOc1ccccc1NC(=O)c1c(N)sc2c1CCCC2,0,0,0,0,-,-,-,-,
CCN(CC)C(=O)C1CCCN(C(=O)c2cc(COc3ccc4ncccc4c3)on2)C1 (centres undefined),0,0,0,0,-,-,-,-,
COc1ccc(Cl)cc1C(=O)NCCC(C)C,0,0,0,0,-,-,-,-,
O=C(CN1C(=O)C2(OCCO2)c2ccccc21)NO,0,0,0,0,-,-,-,-,
O=C1Nc2ccc(S(=O)(=O)NCc3ccccc3)cc2C1=O,6.1,0,79,0,57,0,0,0,AS interf DR=0
Cc1ccc(NC2=NCC(=O)N2Cc2ccc(F)cc2)cc1C,0,0,0,0,-,-,-,-,
CC1=NN(c2cccc(Cl)c2)C(=O)/C1=C\Nc1ccc(-c2ccc(N/C=C3\C(=O)N(c4cccc(Cl)c4)N=C3C)cc2)cc1,0,0,0,0,-,-,-,-,
COc1ccc(C(=O)N2CCN(Cc3cccnc3)CC2)cc1OC,0,0,78,0,0,0,-,-,
CCc1cc(OCCCCN2CCNCC2)ccc1Cl,6.4,0,54,0,0,0,0,0,
Fc1ccc(CN2CCN(Cc3ccco3)CC2)cc1,0,0,70,0,0,0,-,-,
Cc1cc(NCc2ccccc2O)no1,0,0,0,0,-,-,-,-,
C[n+]1ccccc1/C=C1\Sc2ccccc2N1CCO,0,0,0,0,-,-,-,-,
CC(C)CCCC(C)NC(=O)c1ccc([N+](=O)[O-])cc1 (centres undefined),0,0,0,0,-,-,-,-,
COc1ccc(-c2cnc3ccc(NC4CCOCC4)nn23)cn1,0,0,0,0,-,-,-,-,
FC(F)(F)c1cccc(OCCCCNCCN2CCOCC2)c1,5.8,0,65,0,0,0,0,0,
OC(CNCCCn1ccnc1)COc1ccccc1 (centres undefined),0,0,75,0,0,0,-,-,
c1cncc(CN2CCN(Cc3cccc4ccccc34)CC2)c1,11,0,83,0,0,0,0,0,
CCN(CC)c1cc(-c2ccccc2F)nc(-c2ccncc2)n1,0,0,0,0,-,-,-,-,
Fc1ccccc1-c1cc(NCCCn2ccnc2)nc(-c2ccncc2)n1,7.5,0,62,0,34,41,0,0,
NC(=O)CSc1ccc(C(N)=O)cc1[N+](=O)[O-],0,0,64,0,39,0,-,-,AS interf DR=0
Cc1ccc(S(=O)(=O)NC(CC(=O)NC(C)(C)C)c2ccco2)cc1 (centres undefined),0,0,0,0,-,-,-,-,
O=C(CSCCO)Nc1ccc(S(=O)(=O)N2CCCCC2)cc1,0,0,0,0,-,-,-,-,
COc1cc(OC)c(C(=O)OC2CCCC2=O)cc1OC (centres undefined),5.2,0,76,0,67,0,0,0,AS interf DR=0
